# Laboratory results: ChEMBL document CHEMBL2218924, “A broad activity screen in support of a chemogenomic map for kinase signalling research and drug discovery” (Biochem J, 2013)
# Key:
# [1] = molecular target: RAC-alpha serine/threonine-protein kinase (Homo sapiens) (UniProt P31749); conditions: at 1 µM
# [2] = molecular target: RAC-alpha serine/threonine-protein kinase (Homo sapiens) (UniProt P31749); conditions: at 10 µM
# [3] = molecular target: T1, Activin receptor type-1B (Homo sapiens) (UniProt P36896); conditions: at 1 µM
# T1 sequence (whole entry): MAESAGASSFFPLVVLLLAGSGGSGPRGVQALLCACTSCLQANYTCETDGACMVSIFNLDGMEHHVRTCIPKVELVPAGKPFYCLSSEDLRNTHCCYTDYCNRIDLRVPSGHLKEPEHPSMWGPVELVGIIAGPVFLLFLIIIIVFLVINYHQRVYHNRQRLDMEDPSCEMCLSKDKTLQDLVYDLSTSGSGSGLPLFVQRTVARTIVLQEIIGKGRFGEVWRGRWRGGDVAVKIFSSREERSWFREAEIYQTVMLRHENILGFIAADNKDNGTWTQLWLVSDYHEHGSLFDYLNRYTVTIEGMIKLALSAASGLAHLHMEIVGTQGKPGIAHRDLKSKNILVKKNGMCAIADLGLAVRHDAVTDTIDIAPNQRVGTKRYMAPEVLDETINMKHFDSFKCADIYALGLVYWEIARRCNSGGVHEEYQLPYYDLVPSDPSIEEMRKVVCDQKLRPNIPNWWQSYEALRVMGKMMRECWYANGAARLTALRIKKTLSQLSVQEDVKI
# [4] = molecular target: T1, Activin receptor type-1B (Homo sapiens); conditions: at 10 µM
# [5] = molecular target: T2, AMP-activated protein kinase (AMPK) alpha-1/beta-1/gamma-1 (Homo sapiens) (UniProt P54619+Q9Y478+Q13131); conditions: at 1 µM
# [6] = molecular target: T2, AMP-activated protein kinase (AMPK) alpha-1/beta-1/gamma-1 (Homo sapiens); conditions: at 10 µM
# [7] = molecular target: T3, AMP-activated protein kinase, AMPK (Homo sapiens) (UniProt P54646+O43741+P54619+Q9UGJ0+Q9Y478+Q13131+Q9UGI9); conditions: at 1 µM
# [8] = molecular target: T3, AMP-activated protein kinase, AMPK (Homo sapiens); conditions: at 10 µM
# [9] = molecular target: cAMP-dependent protein kinase catalytic subunit alpha (Homo sapiens) (UniProt P17612); conditions: at 1 µM
# [10] = molecular target: cAMP-dependent protein kinase catalytic subunit alpha (Homo sapiens) (UniProt P17612); conditions: at 10 µM
# [11] = molecular target: RAC-gamma serine/threonine-protein kinase (Homo sapiens) (UniProt Q9Y243); conditions: at 1 µM
# [12] = molecular target: T4, NUAK family SNF1-like kinase 1 (Homo sapiens) (UniProt O60285); conditions: at 1 µM
# T4 sequence (whole entry): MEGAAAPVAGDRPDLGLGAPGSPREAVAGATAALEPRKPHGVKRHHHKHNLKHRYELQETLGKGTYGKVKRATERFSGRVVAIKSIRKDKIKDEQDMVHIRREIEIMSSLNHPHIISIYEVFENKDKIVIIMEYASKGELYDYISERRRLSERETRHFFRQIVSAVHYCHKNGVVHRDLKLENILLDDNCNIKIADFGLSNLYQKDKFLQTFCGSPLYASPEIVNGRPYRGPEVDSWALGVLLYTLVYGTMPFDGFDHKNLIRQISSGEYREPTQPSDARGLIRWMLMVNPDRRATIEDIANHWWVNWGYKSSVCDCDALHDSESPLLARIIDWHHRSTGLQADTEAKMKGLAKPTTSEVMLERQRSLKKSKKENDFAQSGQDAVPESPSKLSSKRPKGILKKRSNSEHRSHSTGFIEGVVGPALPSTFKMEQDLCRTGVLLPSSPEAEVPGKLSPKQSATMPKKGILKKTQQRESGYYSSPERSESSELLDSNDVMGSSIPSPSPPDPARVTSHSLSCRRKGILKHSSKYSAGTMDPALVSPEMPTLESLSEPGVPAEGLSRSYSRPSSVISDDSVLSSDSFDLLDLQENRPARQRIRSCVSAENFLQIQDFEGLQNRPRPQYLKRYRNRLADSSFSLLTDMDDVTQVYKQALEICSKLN
# [13] = molecular target: T4, NUAK family SNF1-like kinase 1 (Homo sapiens); conditions: at 10 µM
# [14] = molecular target: T5, Mitogen-activated protein kinase kinase kinase 5 (Homo sapiens) (UniProt Q99683); conditions: at 1 µM
# T5 sequence (whole entry): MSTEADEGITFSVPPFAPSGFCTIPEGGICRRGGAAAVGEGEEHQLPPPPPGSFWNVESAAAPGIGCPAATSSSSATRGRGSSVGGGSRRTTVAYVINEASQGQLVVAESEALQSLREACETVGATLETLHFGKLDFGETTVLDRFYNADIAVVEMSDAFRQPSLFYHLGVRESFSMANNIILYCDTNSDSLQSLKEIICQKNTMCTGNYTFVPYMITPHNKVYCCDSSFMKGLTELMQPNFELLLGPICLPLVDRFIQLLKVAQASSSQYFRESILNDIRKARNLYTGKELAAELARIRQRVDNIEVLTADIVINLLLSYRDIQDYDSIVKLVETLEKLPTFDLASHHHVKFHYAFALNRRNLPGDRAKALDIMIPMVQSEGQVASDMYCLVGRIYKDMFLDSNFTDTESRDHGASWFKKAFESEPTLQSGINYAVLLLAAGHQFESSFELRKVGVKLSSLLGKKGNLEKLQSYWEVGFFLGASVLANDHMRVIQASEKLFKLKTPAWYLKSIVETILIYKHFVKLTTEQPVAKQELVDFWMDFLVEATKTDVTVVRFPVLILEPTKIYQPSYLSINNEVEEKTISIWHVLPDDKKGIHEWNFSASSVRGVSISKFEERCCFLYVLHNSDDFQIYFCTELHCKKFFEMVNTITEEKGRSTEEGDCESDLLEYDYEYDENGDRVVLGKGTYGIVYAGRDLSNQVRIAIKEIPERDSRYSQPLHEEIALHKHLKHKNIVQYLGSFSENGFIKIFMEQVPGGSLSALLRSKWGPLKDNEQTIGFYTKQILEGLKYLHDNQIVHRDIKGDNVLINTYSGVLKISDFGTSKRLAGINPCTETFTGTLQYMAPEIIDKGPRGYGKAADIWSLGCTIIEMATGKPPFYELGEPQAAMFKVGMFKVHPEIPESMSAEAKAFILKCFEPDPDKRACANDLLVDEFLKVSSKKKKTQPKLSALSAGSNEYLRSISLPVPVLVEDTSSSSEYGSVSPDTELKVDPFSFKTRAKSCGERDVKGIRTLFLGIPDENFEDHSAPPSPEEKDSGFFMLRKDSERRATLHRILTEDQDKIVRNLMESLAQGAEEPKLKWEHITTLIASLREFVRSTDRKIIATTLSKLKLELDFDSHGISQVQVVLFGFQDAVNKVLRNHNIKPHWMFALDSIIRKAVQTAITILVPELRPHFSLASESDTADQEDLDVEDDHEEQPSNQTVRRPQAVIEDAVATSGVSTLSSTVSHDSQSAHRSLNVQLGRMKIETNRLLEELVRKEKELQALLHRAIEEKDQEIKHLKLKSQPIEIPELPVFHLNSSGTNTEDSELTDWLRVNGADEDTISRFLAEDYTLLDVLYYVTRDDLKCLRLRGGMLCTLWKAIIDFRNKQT
# [15] = molecular target: Platelet-derived growth factor receptor alpha (Homo sapiens) (UniProt P16234); conditions: at 1 µM
# [16] = molecular target: Platelet-derived growth factor receptor alpha (Homo sapiens) (UniProt P16234); conditions: at 10 µM
# [17] = molecular target: Platelet-derived growth factor receptor beta (Homo sapiens) (UniProt P09619); conditions: at 1 µM
# [18] = molecular target: Platelet-derived growth factor receptor beta (Homo sapiens) (UniProt P09619); conditions: at 10 µM
# [19] = molecular target: T6, 3-phosphoinositide-dependent protein kinase 1 (Homo sapiens) (UniProt O15530); conditions: at 1 µM
# T6 sequence (whole entry): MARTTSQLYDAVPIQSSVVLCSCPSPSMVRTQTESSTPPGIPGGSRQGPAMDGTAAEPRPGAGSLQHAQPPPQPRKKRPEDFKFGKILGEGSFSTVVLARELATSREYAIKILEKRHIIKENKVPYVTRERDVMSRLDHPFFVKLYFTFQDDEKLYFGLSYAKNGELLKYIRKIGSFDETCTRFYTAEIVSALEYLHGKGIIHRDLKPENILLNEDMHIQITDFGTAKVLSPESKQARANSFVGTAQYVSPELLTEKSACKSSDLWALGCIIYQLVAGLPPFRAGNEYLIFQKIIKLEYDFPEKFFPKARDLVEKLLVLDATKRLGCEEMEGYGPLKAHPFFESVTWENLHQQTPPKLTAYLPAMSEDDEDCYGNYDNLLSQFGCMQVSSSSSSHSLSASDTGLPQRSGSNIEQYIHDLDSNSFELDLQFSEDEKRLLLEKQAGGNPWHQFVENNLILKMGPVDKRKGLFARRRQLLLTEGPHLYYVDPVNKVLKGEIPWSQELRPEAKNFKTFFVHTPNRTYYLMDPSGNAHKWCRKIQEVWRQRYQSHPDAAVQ
# [20] = molecular target: T6, 3-phosphoinositide-dependent protein kinase 1 (Homo sapiens); conditions: at 10 µM
# Chain of RAC-gamma serine/threonine-protein kinase (Homo sapiens) (Q9Y243 whole entry): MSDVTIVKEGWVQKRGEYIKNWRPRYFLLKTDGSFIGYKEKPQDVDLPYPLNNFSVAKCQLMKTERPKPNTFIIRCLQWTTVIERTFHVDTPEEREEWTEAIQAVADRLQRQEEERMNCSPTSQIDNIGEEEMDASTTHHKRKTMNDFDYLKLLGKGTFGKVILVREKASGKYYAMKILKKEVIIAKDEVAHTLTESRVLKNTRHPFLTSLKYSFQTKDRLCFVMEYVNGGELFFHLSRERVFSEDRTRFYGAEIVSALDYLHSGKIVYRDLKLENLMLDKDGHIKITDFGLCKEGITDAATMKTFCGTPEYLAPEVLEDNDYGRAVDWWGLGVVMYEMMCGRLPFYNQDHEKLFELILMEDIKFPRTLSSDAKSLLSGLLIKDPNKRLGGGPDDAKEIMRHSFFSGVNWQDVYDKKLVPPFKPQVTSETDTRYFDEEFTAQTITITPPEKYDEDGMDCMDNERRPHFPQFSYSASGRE
# Chain of Platelet-derived growth factor receptor beta (Homo sapiens) (P09619 whole entry): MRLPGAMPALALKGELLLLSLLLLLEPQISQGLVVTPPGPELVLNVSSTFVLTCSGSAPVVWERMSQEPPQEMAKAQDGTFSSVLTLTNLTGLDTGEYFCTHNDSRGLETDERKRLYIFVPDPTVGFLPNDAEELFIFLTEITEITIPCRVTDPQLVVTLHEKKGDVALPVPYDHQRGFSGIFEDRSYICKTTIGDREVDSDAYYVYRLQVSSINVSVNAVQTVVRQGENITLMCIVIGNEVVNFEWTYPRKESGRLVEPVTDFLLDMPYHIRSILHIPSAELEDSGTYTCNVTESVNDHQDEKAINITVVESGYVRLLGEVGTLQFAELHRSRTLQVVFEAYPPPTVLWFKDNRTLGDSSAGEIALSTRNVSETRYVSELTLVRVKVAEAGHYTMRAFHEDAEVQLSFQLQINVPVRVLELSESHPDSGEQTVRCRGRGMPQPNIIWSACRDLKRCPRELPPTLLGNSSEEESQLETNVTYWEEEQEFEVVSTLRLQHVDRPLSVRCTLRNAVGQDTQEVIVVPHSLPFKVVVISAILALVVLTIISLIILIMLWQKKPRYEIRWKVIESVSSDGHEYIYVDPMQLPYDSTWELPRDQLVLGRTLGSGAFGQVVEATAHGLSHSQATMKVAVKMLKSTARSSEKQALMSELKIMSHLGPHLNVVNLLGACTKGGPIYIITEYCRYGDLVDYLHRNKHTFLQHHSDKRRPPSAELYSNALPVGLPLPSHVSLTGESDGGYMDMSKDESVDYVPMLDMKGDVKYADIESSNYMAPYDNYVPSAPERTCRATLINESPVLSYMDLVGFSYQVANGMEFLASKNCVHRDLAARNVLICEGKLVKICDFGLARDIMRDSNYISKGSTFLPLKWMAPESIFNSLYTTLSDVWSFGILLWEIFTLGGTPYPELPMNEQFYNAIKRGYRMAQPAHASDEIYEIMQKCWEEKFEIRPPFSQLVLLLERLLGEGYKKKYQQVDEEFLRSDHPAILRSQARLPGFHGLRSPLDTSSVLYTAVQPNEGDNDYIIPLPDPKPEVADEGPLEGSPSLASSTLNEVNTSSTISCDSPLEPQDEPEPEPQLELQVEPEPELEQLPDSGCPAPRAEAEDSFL
# T2 sequence (P54619 whole entry): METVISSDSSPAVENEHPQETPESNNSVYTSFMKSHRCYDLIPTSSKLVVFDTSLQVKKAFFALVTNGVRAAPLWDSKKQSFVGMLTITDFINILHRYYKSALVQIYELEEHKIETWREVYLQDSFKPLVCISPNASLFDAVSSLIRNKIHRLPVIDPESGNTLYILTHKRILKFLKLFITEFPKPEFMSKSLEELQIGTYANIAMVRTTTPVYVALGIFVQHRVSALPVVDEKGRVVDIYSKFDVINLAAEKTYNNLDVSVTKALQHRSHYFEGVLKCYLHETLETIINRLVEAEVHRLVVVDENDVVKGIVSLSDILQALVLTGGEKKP
# T2 sequence (Q13131 whole entry partner): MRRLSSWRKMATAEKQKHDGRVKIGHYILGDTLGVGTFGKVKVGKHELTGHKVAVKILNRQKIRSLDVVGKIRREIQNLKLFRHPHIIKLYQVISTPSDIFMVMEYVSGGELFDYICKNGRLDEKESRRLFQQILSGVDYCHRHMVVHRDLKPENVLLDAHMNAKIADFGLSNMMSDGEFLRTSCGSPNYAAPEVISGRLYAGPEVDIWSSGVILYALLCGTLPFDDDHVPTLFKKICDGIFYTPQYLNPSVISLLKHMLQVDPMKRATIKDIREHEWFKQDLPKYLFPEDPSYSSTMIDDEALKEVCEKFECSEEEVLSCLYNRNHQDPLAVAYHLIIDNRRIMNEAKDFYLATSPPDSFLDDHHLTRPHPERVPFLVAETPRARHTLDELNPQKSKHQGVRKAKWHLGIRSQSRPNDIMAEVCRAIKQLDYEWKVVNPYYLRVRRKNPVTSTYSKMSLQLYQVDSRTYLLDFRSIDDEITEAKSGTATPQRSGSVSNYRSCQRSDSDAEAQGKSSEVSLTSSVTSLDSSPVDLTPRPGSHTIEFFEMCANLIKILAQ
# T2 sequence (Q9Y478 2-270 partner limits assumed): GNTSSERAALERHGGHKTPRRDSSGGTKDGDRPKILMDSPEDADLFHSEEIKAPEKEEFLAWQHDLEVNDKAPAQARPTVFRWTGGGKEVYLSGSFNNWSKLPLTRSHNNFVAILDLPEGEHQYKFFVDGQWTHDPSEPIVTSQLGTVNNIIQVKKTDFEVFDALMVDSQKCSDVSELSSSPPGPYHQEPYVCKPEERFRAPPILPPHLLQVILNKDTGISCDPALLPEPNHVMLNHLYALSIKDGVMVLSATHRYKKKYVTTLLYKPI
# Chain of Platelet-derived growth factor receptor alpha (Homo sapiens) (P16234 whole entry): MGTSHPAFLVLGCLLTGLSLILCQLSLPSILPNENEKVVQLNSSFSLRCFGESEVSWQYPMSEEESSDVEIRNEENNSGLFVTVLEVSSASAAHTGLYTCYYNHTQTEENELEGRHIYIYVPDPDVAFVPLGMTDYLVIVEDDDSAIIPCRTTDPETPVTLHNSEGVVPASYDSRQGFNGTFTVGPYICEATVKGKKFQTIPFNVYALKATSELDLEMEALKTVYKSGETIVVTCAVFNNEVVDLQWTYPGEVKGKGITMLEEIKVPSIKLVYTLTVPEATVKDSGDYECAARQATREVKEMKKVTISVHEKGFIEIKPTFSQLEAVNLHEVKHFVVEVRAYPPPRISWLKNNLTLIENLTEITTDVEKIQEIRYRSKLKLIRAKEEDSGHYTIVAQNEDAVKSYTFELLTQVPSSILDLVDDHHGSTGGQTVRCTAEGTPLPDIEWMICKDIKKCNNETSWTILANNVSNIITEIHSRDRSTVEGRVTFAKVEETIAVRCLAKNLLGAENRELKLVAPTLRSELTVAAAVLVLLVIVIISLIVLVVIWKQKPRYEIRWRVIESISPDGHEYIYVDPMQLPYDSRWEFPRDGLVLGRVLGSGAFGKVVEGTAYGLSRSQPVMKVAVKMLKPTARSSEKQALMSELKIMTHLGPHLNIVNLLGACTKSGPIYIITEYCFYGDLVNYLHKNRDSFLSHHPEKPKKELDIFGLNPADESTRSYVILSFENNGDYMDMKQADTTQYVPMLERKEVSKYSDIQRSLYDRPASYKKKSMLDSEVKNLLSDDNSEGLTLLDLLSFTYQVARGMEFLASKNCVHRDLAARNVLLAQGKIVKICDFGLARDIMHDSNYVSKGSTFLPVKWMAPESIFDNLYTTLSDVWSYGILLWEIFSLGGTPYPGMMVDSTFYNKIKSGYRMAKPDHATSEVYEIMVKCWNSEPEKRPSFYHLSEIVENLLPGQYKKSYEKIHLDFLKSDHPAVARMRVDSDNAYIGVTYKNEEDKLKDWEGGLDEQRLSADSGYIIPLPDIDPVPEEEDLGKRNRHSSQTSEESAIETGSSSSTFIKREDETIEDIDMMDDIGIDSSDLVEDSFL
# Chain of RAC-alpha serine/threonine-protein kinase (Homo sapiens) (P31749 whole entry): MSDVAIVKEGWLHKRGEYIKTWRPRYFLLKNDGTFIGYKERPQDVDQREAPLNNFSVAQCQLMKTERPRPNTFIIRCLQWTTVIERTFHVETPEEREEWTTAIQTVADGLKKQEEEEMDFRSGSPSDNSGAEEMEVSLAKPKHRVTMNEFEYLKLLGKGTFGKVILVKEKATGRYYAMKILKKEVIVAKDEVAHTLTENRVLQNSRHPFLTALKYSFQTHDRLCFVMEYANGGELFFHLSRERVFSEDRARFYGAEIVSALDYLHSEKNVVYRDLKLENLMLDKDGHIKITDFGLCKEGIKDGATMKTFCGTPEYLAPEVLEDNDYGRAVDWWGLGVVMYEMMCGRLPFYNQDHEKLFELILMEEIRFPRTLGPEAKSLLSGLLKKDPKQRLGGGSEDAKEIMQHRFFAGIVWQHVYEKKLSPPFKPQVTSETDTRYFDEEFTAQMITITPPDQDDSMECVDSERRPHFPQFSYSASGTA
compound,measurement,setting,value
Nc1ccc2ncnc(NCCc3ccc(Oc4ccccc4)cc3)c2c1,residual activity,[1],110%
same,residual activity,[2],108%
COc1cc2ncnc(Nc3cccc(Cl)c3)c2cc1OC,residual activity,[1],86%
COc1ccc2c(c[n+](C)c3c4cc5c(cc4ccc23)OCO5)c1OC,residual activity,[3],132%
same,residual activity,[4],94%
same,residual activity,[5],96%
same,residual activity,[6],66%
same,residual activity,[7],89%
same,residual activity,[8],60%
same,residual activity,[9],98%
same,residual activity,[10],73%
same,residual activity,[1],98%
same,residual activity,[2],110%
same,residual activity,[11],82%
COC(=O)[C@@]1(O)C[C@H]2O[C@]1(C)n1c3ccccc3c3c4c(c5c6ccccc6n2c5c31)C(=O)NC4,residual activity,[3],24%
same,residual activity,[4],0%
same,residual activity,[5],-1%
same,residual activity,[6],0%
same,residual activity,[7],-5%
same,residual activity,[8],1%
same,residual activity,[12],1%
same,residual activity,[13],1%
same,residual activity,[14],0%
same,residual activity,[15],32%
same,residual activity,[16],8%
same,residual activity,[17],46%
same,residual activity,[18],8%
same,residual activity,[19],-1%
same,residual activity,[20],0%
same,residual activity,[9],7%
same,residual activity,[10],3%
same,residual activity,[1],101%
same,residual activity,[2],37%
same,residual activity,[11],11%
Cn1cnc2cc3c(Nc4cccc(Br)c4)ncnc3cc21,residual activity,[1],95%
same,residual activity,[2],109%
O=C1c2ccccc2-c2nc3nnnn3nc21,residual activity,[7],122%
same,residual activity,[8],75%
same,residual activity,[14],107%
same,residual activity,[15],128%
same,residual activity,[16],111%
same,residual activity,[17],120%
same,residual activity,[18],111%
same,residual activity,[19],121%
same,residual activity,[20],116%
same,residual activity,[1],103%
same,residual activity,[2],112%
same,residual activity,[11],117%
COc1ccc(S(=O)(=O)N(CCO)c2ccccc2CN(C)C/C=C/c2ccc(Cl)cc2)cc1,residual activity,[1],116%
same,residual activity,[2],112%
COc1ccc(Cl)cc1NC(=O)Nc1cc(C)nc2ccccc12,residual activity,[1],95%
same,residual activity,[2],94%
Nc1nc(Nc2ccc(S(N)(=O)=O)cc2)nn1C(=S)Nc1c(F)cccc1F,residual activity,[1],122%
CCCC(=O)Oc1ccc2[nH]c(C(=O)c3cc4ccccc4[nH]3)cc2c1,residual activity,[1],97%
CCn1cnc2c(Nc3cccc(Cl)c3)nc(N[C@@H]3CCCC[C@@H]3N)nc21,residual activity,[3],123%
same,residual activity,[5],77%
same,residual activity,[6],22%
same,residual activity,[7],64%
same,residual activity,[8],22%
same,residual activity,[12],38%
same,residual activity,[13],10%
same,residual activity,[14],91%
same,residual activity,[15],100%
same,residual activity,[16],86%
same,residual activity,[18],76%
same,residual activity,[20],84%
same,residual activity,[11],94%
O=C1NC(=O)c2c1c1c3ccccc3n3c1c1c2c2ccccc2n1C1CCC3O1,residual activity,[3],90%
same,residual activity,[4],93%
same,residual activity,[5],74%
same,residual activity,[6],71%
same,residual activity,[7],55%
same,residual activity,[8],68%
same,residual activity,[12],39%
same,residual activity,[13],48%
same,residual activity,[14],96%
same,residual activity,[15],93%
same,residual activity,[16],81%
same,residual activity,[17],90%
same,residual activity,[18],86%
same,residual activity,[19],27%
same,residual activity,[20],4%
same,residual activity,[9],70%
same,residual activity,[10],68%
same,residual activity,[11],96%
